Compound activity as filed in PubChem BioAssay.
The list is not random: actives were taken first. Their share in the collection is about 10%.
G9a block = blocks human histone lysine methyltransferase G9a. G9a H3K9 monomethylation, AlphaScreen, 2 h. Potency, µM (highest dose often 102 µM), without a hit: at the highest dose activity, negative = inhibition, hits mostly inhibitors. 350,000 tested, 8.8% active. AID 504332; note: potency is the fitted concentration of half-maximal effect; % is set by controls: 0 for no effect and ±100 for the full control effect; nearly all actives have a fitted effect of over 75% in size
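Signal arises when biotinylated H3K9 peptide, once monomethylated, bridges streptavidin donor and antibody-captured acceptor beads. Enzyme at 20 nM was preincubated 15 min with test compounds; peptide 500 nM and SAM 20 uM then reacted for 2 h.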
Six1-Eya2 blk = inhibitors of human Six1/Eya2 interaction | AlphaScreen GST-Six1/His-Eya2 binding, biochemical; hits give low values | Q15475+O00167 | activity change, % (concentration not given with the values) | 360,000 tested, 0.56% active; in the data active = activity change below about -65%; inconclusive = mostly about -30% to -63%; note: % is set by controls: 0 for no effect and ±100 for the full control effect
Target sequence (O00167 whole entry, looked up): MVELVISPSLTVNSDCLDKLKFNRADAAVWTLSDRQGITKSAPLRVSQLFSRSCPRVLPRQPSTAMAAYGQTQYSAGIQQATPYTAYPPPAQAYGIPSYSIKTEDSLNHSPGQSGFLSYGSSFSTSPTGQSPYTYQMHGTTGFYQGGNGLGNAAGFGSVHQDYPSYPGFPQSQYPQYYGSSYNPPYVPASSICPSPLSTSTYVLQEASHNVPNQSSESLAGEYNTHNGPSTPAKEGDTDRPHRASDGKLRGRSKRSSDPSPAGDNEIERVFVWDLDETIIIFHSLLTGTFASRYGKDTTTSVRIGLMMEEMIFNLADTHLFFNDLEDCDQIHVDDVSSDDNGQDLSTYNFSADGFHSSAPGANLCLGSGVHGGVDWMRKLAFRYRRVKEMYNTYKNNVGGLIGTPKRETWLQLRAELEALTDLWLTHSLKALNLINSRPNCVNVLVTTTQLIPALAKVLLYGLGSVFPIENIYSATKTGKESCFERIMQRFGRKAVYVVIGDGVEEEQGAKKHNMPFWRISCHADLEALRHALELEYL
Target sequence (Q15475 whole entry, looked up): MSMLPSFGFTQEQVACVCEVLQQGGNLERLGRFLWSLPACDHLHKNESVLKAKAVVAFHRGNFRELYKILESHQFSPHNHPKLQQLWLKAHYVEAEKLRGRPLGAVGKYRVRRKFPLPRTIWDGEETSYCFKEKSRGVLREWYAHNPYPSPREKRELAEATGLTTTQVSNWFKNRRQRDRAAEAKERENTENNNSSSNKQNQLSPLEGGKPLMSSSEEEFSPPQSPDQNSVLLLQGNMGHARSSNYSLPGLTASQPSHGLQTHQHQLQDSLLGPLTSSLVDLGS
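AlphaScreen with GST-Six1 and His-Eya2 (5X mix: 250 nM and 500 nM), glutathione donor and nickel acceptor beads; buffer 50 mM Tris pH 8.0, 300 mM NaCl, 1 mM TCEP; 1 h at 37 C in the dark.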
BAZ2B inh = BAZ2B (human) inhibition. AlphaScreen BAZ2B-H3K14Ac peptide displacement. Potency, µM (series often up to 114 µM), for inactives: at the top dose activity change, negative = inhibition, hits mostly inhibitors. AID 504333. 360,000 tested, 4.4% active; note: potency is the fitted concentration of half-maximal effect; % is set by controls: 0 for no effect and ±100 for the full control effect; nearly all actives have a fitted effect of over 60% in size
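AlphaScreen displacement of biotin-H3(5-23)K14Ac peptide (50 nM final) from BAZ2B (50 nM final) in PBS pH 7.4, 0.01% Tween-20; complex preformed 30 min RT, then compounds (top 110 uM) 30 min RT, beads 20 min dark.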
CtBP-E1A blk = CtBP/E1A binding inhibition; AlphaScreen GST-E1A/His-CtBP binding, 1536-well; hits give low values; activity change, % (no concentration beside the values); 340,000 tested, 0.49% active; in the data active = activity change below about -65%; inconclusive = mostly about -30% to -63%; note: % is set by controls: 0 for no effect and ±100 for the full control effect
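Protein mix (5X: 125 nM each GST-E1A, His-CtBP) was incubated with pinned compound 2 h at 37 deg C in dark, in 50 mM Tris pH 8.0 buffer with 300 mM NaCl. Glutathione donor and nickel acceptor beads followed; AlphaScreen signal read after 1 h.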
HP1b chromo inh = blocks HP1-beta chromodomain binding to methylated histone tails; 390,000 tested, 0.56% active; AlphaScreen HP1-beta / biotin-H3K9me3 peptide binding; P83916; Potency, µM (top dose mostly 114 µM), for the others: top-dose activity change, negative = inhibition, actives largely listed as inhibitors; AID 540317; note: potency is the fitted concentration of half-maximal effect; nearly all actives have a fitted effect of over 70% in size
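AlphaScreen: HP1-beta (50 nM) preformed 30 min with biotin-H3(1-18)K9me3 peptide (50 nM) in PBS pH 7.4, 0.01% Tween-20. Compound added for 30 min at RT, then streptavidin donor/nickel chelate acceptor beads (10 ug/mL) for 30 min.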
JMJD2A Tudor inh = JMJD2A Tudor domain (human) inhibition | 390,000 tested, 4.4% active | Potency, µM (top dose mostly 114 µM), inactives show at the top dose activity change, negative = inhibition, most hits filed as inhibitors | O75164 | AlphaScreen JMJD2A-Tudor / H3K4me3 peptide binding; note: potency is the fitted concentration of half-maximal effect; % is set by controls: 0 for no effect and ±100 for the full control effect; nearly all actives have a fitted effect of over 50% in size
The depositor's hits bear a star; u = inconclusive; x = no result given; [ ] = remark or other dose. Unless noted, calls come from the whole dose curve; as a rule, active = well fitted inhibition curve with a large enough effect; inconclusive = small, poorly fitted or top-dose-only effect; inactive = no such curve, though single readings can be large or run the other way.

SMILES	G9a block	Six1-Eya2 blk	BAZ2B inh	CtBP-E1A blk	HP1b chromo inh	JMJD2A Tudor inh
CN1CCC(N(C)C(=O)c2ccc(Cl)c(S(=O)(=O)N3CCOCC3)c2)CC1	u	-2	-4%	-2	13%	-2%
COc1cccc(OC)c1OCCCCN1CCCCC1	11µM*	-1	50µM*	13	-38%	40µM*
COc1ccccc1-c1n[nH]c(=S)n1-c1ccccc1	2.5µM*	3	-27%	4	37%	7.9µM*
CN(C)CC(C)(C)CNC(=S)NCc1ccc2c(c1)OCO2	8.9µM*	9	45µM*	3	u	u
O=C1N(Cc2cccnc2)C[C@@H]2C[C@@H](c3ccc(-c4ccccc4)cc3)N3CCC[C@@]123	50µM*	-8	-30%	-5	18%	-22%
N#Cc1nc(COc2ccc(Cl)cc2)oc1NCc1ccc2c(c1)OCO2	28µM*	-23	u	-14	u	-14%
Cc1cc(NC(=O)CN(C)S(=O)(=O)c2ccc3c(c2)CCCC(=O)N3)ccc1Br	-8%[59 µM]	x	9%[57.1 µM]	x	-7%	-17%
Cc1ccc(C(=O)OCC(=O)c2ccc(CC(=O)N3CCOCC3)s2)c(C)c1	45µM*	-18	50µM*	2	-36%	13µM*
O=C(CN1C(=O)C2CCCCN2c2ccc(C(=O)N3CCCC3)cc21)NCc1cccc(F)c1 (stereo not drawn)	1%[59 µM]	x	-4%	x	10%[57 µM]	-17%
Cn1c(CN2CCC(C(N)=O)CC2)c(C#N)c2ccccc21	-19%[59 µM]	6	2%	-6	-6%	0%[57.1 µM]
CCN(CC)CCNC(=O)c1cc2c(=O)n(C)c3cc(Cl)ccc3c2s1	-14%[59 µM]	x	x	x	19%	-9%
OC[C@@H](O)C1OC2NC(=S)OC2C1O (stereo partly drawn)	1%	-1	-15%	12	50%	-5%
COc1ccc(CNC(=O)NCCc2c[nH]c3ccccc23)cc1	6%	-2	u	-1	26%	-15%
Cc1cc(C)cc(NC(=O)CN2CCN(c3ncccn3)CC2)c1	5%	-7	u	-4	13%	-6%
O=c1c2sc3ccccc3c2n(Cc2cccc(Cl)c2)c(=O)n1Cc1ccc(F)cc1	-9%[59 µM]	x	2%	x	41%	4%
O=C(CC(=O)NC1CCCCC1)N/N=C/c1ccccc1Cl	19%[59 µM]	0	9%	15	25%	-5%
Cc1ccc2nc(-c3cccc(NC(=O)c4cccc5c(Cl)cccc45)c3)oc2c1	-21%[59 µM]	x	-11%	x	27%	-2%
CCCCOC(=O)CSc1nc2c(c(=O)[nH]c(=O)n2C)n1C/C=C(\C)Cl	16µM*	-2	8%	3	-9%	0%
COc1cc(NC(=O)c2cc([N+](=O)[O-])ccc2NC(=O)CNCc2ccccn2)cc(OC)c1	0%	-91*	u	-84*	6%	79µM*
O=C1c2ccccc2C2=Nc3ccccc3SC(c3ccc(Cl)cc3)C12 (stereo not drawn)	11µM*	u	10µM*	-22	u	u
O=C(Nc1nnc([C@@H]2C[C@H](O)[C@@H](CO)O2)s1)Nc1ccccc1C(F)(F)F	x	-9	x	-2	x	x
C/C(=N\NC1=N[C@H]2CS(=O)(=O)C[C@H]2S1)c1ccccc1	50µM*	-18	u	-15	12%	u
O=C(COc1ccccc1)N1CCN(S(=O)(=O)c2cccs2)CC1	3%[12.7 µM]	2	12%	-4	21%	5%
COC(=O)CCC(=O)OC1(C)C(=O)C2=CN(C3CCCC3)C(c3ccc(OC)cc3)=CC2=C(Br)C1=O (stereo not drawn)	1%[12.7 µM]	-13	45µM*	-2	u	56µM*
O=C(CN1CCCC1)Nc1ccc(F)c(Cl)c1	x	9	u	5	-21%	22µM*
